From the supplement of paper PMC9492666
Structures can show the parent of a compound that is named as a salt.

Legend:
HCC1937 = test: relative cell viability, compound + RSL3, vs DMSO (fraction of DMSO control); higher = less growth inhibition; conditions: 72 h
MDA-MB-231 = test: as above; conditions: 72 h
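Note: breast cancer cell viability read out with the CCK-8 kit after co-treatment of each compound with the ferroptosis inducer RSL3.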

Compound: C[C@H](CCOc1cccc(CC(=O)O)c1)N(Cc1cccc(C(F)(F)F)c1Cl)CC(c1ccccc1)c1ccccc1 [RGX-104 free Acid] + COC(=O)c1ccc([C@H]2c3[nH]c4ccccc4c3C[C@H](C(=O)OC)N2C(=O)CCl)cc1 [RSL3]
- relative cell viability (HCC1937): 0.333
- relative cell viability (MDA-MB-231): 0.561

Compound: NC(=O)c1cnccn1 [Pyrazinamide] + COC(=O)c1ccc([C@H]2c3[nH]c4ccccc4c3C[C@H](C(=O)OC)N2C(=O)CCl)cc1 [RSL3]
- relative cell viability (HCC1937): 0.607
- relative cell viability (MDA-MB-231): 0.558

Compound: CC(C)c1cc(C(C)C)c(CC(=O)NS(=O)(=O)Oc2c(C(C)C)cccc2C(C)C)c(C(C)C)c1 [Avasimibe] + COC(=O)c1ccc([C@H]2c3[nH]c4ccccc4c3C[C@H](C(=O)OC)N2C(=O)CCl)cc1 [RSL3]
- relative cell viability (HCC1937): 0.322
- relative cell viability (MDA-MB-231): 0.511

Compound: Cc1c(C(=O)NN2CCOCC2)nn(-c2ccc(Cl)cc2Cl)c1-c1ccc(I)cc1 + COC(=O)c1ccc([C@H]2c3[nH]c4ccccc4c3C[C@H](C(=O)OC)N2C(=O)CCl)cc1 [RSL3]
- relative cell viability (HCC1937): 0.0566
- relative cell viability (MDA-MB-231): 0.297

Compound: CCN(CC)Cc1ccc(C(=O)N(CCc2ccccc2OC)[C@@H]2CCNC2)cc1 + COC(=O)c1ccc([C@H]2c3[nH]c4ccccc4c3C[C@H](C(=O)OC)N2C(=O)CCl)cc1 [RSL3]
- relative cell viability (HCC1937): 0.666
- relative cell viability (MDA-MB-231): 0.784

Compound: Nc1ncnc2c1ncn2[C@@H]1O[C@H](COP(=O)(O)O)[C@@H](O)[C@H]1O [Adenosine 5'-monophosphate] + COC(=O)c1ccc([C@H]2c3[nH]c4ccccc4c3C[C@H](C(=O)OC)N2C(=O)CCl)cc1 [RSL3]
- relative cell viability (HCC1937): 0.597
- relative cell viability (MDA-MB-231): 0.485

Compound: COc1ccc(-c2coc3cc(O)cc(O)c3c2=O)cc1 [Biochanin A] + COC(=O)c1ccc([C@H]2c3[nH]c4ccccc4c3C[C@H](C(=O)OC)N2C(=O)CCl)cc1 [RSL3]
- relative cell viability (HCC1937): 0.66
- relative cell viability (MDA-MB-231): 0.438

Compound: CC(=O)c1c(C)cc2cccc(O)c2c1O [Nepodin] + COC(=O)c1ccc([C@H]2c3[nH]c4ccccc4c3C[C@H](C(=O)OC)N2C(=O)CCl)cc1 [RSL3]
- relative cell viability (HCC1937): 0.404
- relative cell viability (MDA-MB-231): 0.56

Compound: CC(C)[C@H]1CC[C@H](C(=O)N[C@H](Cc2ccccc2)C(=O)O)CC1 [Nateglinide] + COC(=O)c1ccc([C@H]2c3[nH]c4ccccc4c3C[C@H](C(=O)OC)N2C(=O)CCl)cc1 [RSL3]
- relative cell viability (HCC1937): 0.594
- relative cell viability (MDA-MB-231): 0.487

Compound: C[C@H](CCCC(C)(C)O)[C@H]1CC[C@H]2[C@@H]3CC=C4C[C@@H](O)CC[C@]4(C)[C@H]3CC[C@]12C [25-Hydroxycholesterol] + COC(=O)c1ccc([C@H]2c3[nH]c4ccccc4c3C[C@H](C(=O)OC)N2C(=O)CCl)cc1 [RSL3]
- relative cell viability (HCC1937): 0.572
- relative cell viability (MDA-MB-231): 0.649

Compound: N=C(N)NC(=N)NCCc1ccccc1 [Phenformin hydrochloride] + COC(=O)c1ccc([C@H]2c3[nH]c4ccccc4c3C[C@H](C(=O)OC)N2C(=O)CCl)cc1 [RSL3]
- relative cell viability (HCC1937): 0.653
- relative cell viability (MDA-MB-231): 0.543

Compound: O=C(CCCCc1ccc2c(c1)OCO2)N1CCCCC1 + COC(=O)c1ccc([C@H]2c3[nH]c4ccccc4c3C[C@H](C(=O)OC)N2C(=O)CCl)cc1 [RSL3]
- relative cell viability (HCC1937): 0.262
- relative cell viability (MDA-MB-231): 0.562

Compound: Cc1c(C)c2c(c(C)c1O)CCC(C)(COc1ccc(CC3SC(=O)NC3=O)cc1)O2 (configuration not stated) [Troglitazone] + COC(=O)c1ccc([C@H]2c3[nH]c4ccccc4c3C[C@H](C(=O)OC)N2C(=O)CCl)cc1 [RSL3]
- relative cell viability (HCC1937): 0.431
- relative cell viability (MDA-MB-231): 0.686

Compound: CCCc1cc(-c2nc(-c3ccc(NS(C)(=O)=O)cc3)cs2)ccn1 + COC(=O)c1ccc([C@H]2c3[nH]c4ccccc4c3C[C@H](C(=O)OC)N2C(=O)CCl)cc1 [RSL3]
- relative cell viability (HCC1937): 0.322
- relative cell viability (MDA-MB-231): 0.551

Compound: N#Cc1ccc(Oc2cccc(NC(=O)Nc3ccc(Cl)c(C(F)(F)F)c3)c2)cc1 + COC(=O)c1ccc([C@H]2c3[nH]c4ccccc4c3C[C@H](C(=O)OC)N2C(=O)CCl)cc1 [RSL3]
- relative cell viability (HCC1937): 0.0959
- relative cell viability (MDA-MB-231): 0.216

Compound: COc1ccc(Nc2ccn(-c3ccccc3)n2)cc1 + COC(=O)c1ccc([C@H]2c3[nH]c4ccccc4c3C[C@H](C(=O)OC)N2C(=O)CCl)cc1 [RSL3]
- relative cell viability (HCC1937): 0.425
- relative cell viability (MDA-MB-231): 0.839

Compound: COc1ccc(-c2coc3cc(OC)ccc3c2=O)cc1 [4',7-Dimethoxyisoflavone] + COC(=O)c1ccc([C@H]2c3[nH]c4ccccc4c3C[C@H](C(=O)OC)N2C(=O)CCl)cc1 [RSL3]
- relative cell viability (HCC1937): 0.251
- relative cell viability (MDA-MB-231): 0.36

Compound: CC(C)(Oc1ccc(C(=O)c2ccc(Cl)cc2)cc1)C(=O)O [Fenofibric acid] + COC(=O)c1ccc([C@H]2c3[nH]c4ccccc4c3C[C@H](C(=O)OC)N2C(=O)CCl)cc1 [RSL3]
- relative cell viability (HCC1937): 0.536
- relative cell viability (MDA-MB-231): 0.535

Compound: N#Cc1c(O)c2c(-c3ccc(-c4ccccc4O)cc3)csc2[nH]c1=O + COC(=O)c1ccc([C@H]2c3[nH]c4ccccc4c3C[C@H](C(=O)OC)N2C(=O)CCl)cc1 [RSL3]
- relative cell viability (HCC1937): 0.412
- relative cell viability (MDA-MB-231): 0.423

Compound: CN(C)CCOC(=O)COc1ccc(Cl)cc1 [Meclofenoxate hydrochloride] + COC(=O)c1ccc([C@H]2c3[nH]c4ccccc4c3C[C@H](C(=O)OC)N2C(=O)CCl)cc1 [RSL3]
- relative cell viability (HCC1937): 0.612
- relative cell viability (MDA-MB-231): 0.574

Compound: COP(=O)(OC)OC(c1ccc(Cl)cc1)P(=O)(OC)OC (configuration not stated) [Mifobate] + COC(=O)c1ccc([C@H]2c3[nH]c4ccccc4c3C[C@H](C(=O)OC)N2C(=O)CCl)cc1 [RSL3]
- relative cell viability (HCC1937): 0.632
- relative cell viability (MDA-MB-231): 0.669

Compound: CN(CCOc1ccc(CC2SC(=O)NC2=O)cc1)c1ccccn1 (configuration not stated) [Rosiglitazone HCl] + COC(=O)c1ccc([C@H]2c3[nH]c4ccccc4c3C[C@H](C(=O)OC)N2C(=O)CCl)cc1 [RSL3]
- relative cell viability (HCC1937): 0.486
- relative cell viability (MDA-MB-231): 0.714

Compound: Cc1cc(N2C[C@@H](C)N[C@@H](C)C2)ncc1-c1ccc(-c2nc3c(ccn3C)c(=O)[nH]2)cc1 + COC(=O)c1ccc([C@H]2c3[nH]c4ccccc4c3C[C@H](C(=O)OC)N2C(=O)CCl)cc1 [RSL3]
- relative cell viability (HCC1937): 0.496
- relative cell viability (MDA-MB-231): 0.682

Compound: O=C(O)C(=O)Nc1sc2c(c1C(=O)O)CCNC2 + COC(=O)c1ccc([C@H]2c3[nH]c4ccccc4c3C[C@H](C(=O)OC)N2C(=O)CCl)cc1 [RSL3]
- relative cell viability (HCC1937): 0.541
- relative cell viability (MDA-MB-231): 0.648

Compound: Nc1cccc(S(=O)(=O)N2CCCN(S(=O)(=O)c3ccc4c(c3)OCCO4)CC2)c1 + COC(=O)c1ccc([C@H]2c3[nH]c4ccccc4c3C[C@H](C(=O)OC)N2C(=O)CCl)cc1 [RSL3]
- relative cell viability (HCC1937): 0.382
- relative cell viability (MDA-MB-231): 0.632

Compound: O=C1c2cc(CO)cc(O)c2C(=O)c2c(O[C@@H]3O[C@H](CO)[C@@H](O)[C@H](O)[C@H]3O)cccc21 [Aloe-emodin-8-O-beta-D-glucopyranoside] + COC(=O)c1ccc([C@H]2c3[nH]c4ccccc4c3C[C@H](C(=O)OC)N2C(=O)CCl)cc1 [RSL3]
- relative cell viability (HCC1937): 0.368
- relative cell viability (MDA-MB-231): 0.544

Compound: CCC(=O)O[C@]1(C(=O)SCF)[C@H](C)C[C@H]2[C@@H]3C[C@H](F)C4=CC(=O)C=C[C@]4(C)[C@@]3(F)[C@@H](O)C[C@@]21C [Fluticasone propionate] + COC(=O)c1ccc([C@H]2c3[nH]c4ccccc4c3C[C@H](C(=O)OC)N2C(=O)CCl)cc1 [RSL3]
- relative cell viability (HCC1937): 0.751
- relative cell viability (MDA-MB-231): 0.566

Compound: C/C=C(\CC[C@@H](C)[C@H]1CC[C@H]2[C@@H]3CC=C4C[C@@H](O)CC[C@]4(C)[C@H]3CC[C@]12C)C(C)C [Fucosterol] + COC(=O)c1ccc([C@H]2c3[nH]c4ccccc4c3C[C@H](C(=O)OC)N2C(=O)CCl)cc1 [RSL3]
- relative cell viability (HCC1937): 0.476
- relative cell viability (MDA-MB-231): 0.694

Compound: C=CC[S+]([O-])C[C@H](N)C(=O)O (some centres not stated) [Alliin] + COC(=O)c1ccc([C@H]2c3[nH]c4ccccc4c3C[C@H](C(=O)OC)N2C(=O)CCl)cc1 [RSL3]
- relative cell viability (HCC1937): 0.554
- relative cell viability (MDA-MB-231): 0.704

Compound: c1cc(-c2cnn3cc(-c4ccc(OCCN5CCCCC5)cc4)cnc23)ccn1 [Dorsomorphin] + COC(=O)c1ccc([C@H]2c3[nH]c4ccccc4c3C[C@H](C(=O)OC)N2C(=O)CCl)cc1 [RSL3]
- relative cell viability (HCC1937): 0.123
- relative cell viability (MDA-MB-231): 0.31

Compound: CC(C)(O)c1ccccc1CC[C@@H](SCC1(CC(=O)O)CC1)c1cccc(/C=C/c2ccc3ccc(Cl)cc3n2)c1 [Montelukast] + COC(=O)c1ccc([C@H]2c3[nH]c4ccccc4c3C[C@H](C(=O)OC)N2C(=O)CCl)cc1 [RSL3]
- relative cell viability (HCC1937): 0.589
- relative cell viability (MDA-MB-231): 0.484
